# Source: the supplement of paper PMC4723716
# ± gives the uncertainty stated by the source. Over roughly 9,900 compounds, “viability index relative to DMSO control” has its median near 1; the lowest 2% begin near 0.85. The list comes from a sample in which the lowest values are over-represented; it also holds similar structures and randomly drawn compounds.
# Test system: Plasmodium falciparum NF54 stage V gametocytes
# Assay: viability index relative to DMSO control (fraction); higher = less gametocyte killing
# Conditions: 2.5 µM, incubation time: 72 h
# Method in brief: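 In 1,536-well plates, 10 µl of serum-free medium holding P. falciparum NF54 stage V gametocytes (0.75% gametocytemia, 1.25% hematocrit) received compound at 2.5 µM for 72 hr at 37°C in low oxygen. After one to two hours with 3 µl of 2.5 µM MitoTracker Red CMXRos containing 0.13% saponin, red particles of 20–70 µm2 were counted in a single field per well. Viability index is reported as the particle count over the plate mean of wells treated with solvent only.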
# [1] = library set: Broad Institute DOS
Structure (SMILES),viability index [1],viability index (library set: Broad Institute Blood Stage)
C[C@H](CO)N1C[C@H](C)[C@@H](CN(C)C(=O)Nc2ccc(-c3ccccc3)cc2)OCc2ccccc2-c2ccccc2C1=O,1.019 ± 0.0076,–
C[C@@H]1CN([C@@H](C)CO)C(=O)c2ccccc2-c2ccccc2CO[C@@H]1CN(C)C(=O)Nc1cccc(Cl)c1Cl,0.946 ± 0.053,–
C[C@H](CO)N1C[C@H](C)[C@@H](CN(C)C(=O)Nc2cccc(Cl)c2Cl)OCc2ccccc2-c2ccccc2C1=O,0.845 ± 0.043,–
COCC(=O)N1CC[C@@]2(CC1)CN(Cc1ccccc1Cl)[C@H](CO)c1[nH]c3cc(OC)ccc3c21,1.023 ± 0.0089,–
CCCC(=O)N1CC[C@@]2(CC1)CN(Cc1ccc(Cl)cc1)[C@H](CO)c1[nH]c3cc(OC)ccc3c21,0.873 ± 0.16,–
COc1ccc2c3c([nH]c2c1)[C@@H](CO)N(Cc1ccc(Cl)cc1)C[C@]31CCN(Cc2nccs2)CC1,0.814 ± 0.015,–
OC[C@H]1[C@@H](c2ccc(C#Cc3ccccc3F)cc2)[C@H]2CN(CC3CCOCC3)CCCCN21,0.938 ± 0.011,–
COC(=O)C[C@@H]1C[C@@H]2c3cc(NC(=O)c4ccc5c(c4)OCO5)ccc3O[C@@H]2[C@H](CO)O1,0.991 ± 0.033,–
C[C@@H]1CN([C@@H](C)CO)C(=O)c2ccccc2-c2ccccc2CO[C@@H]1CN(C)C(=O)Nc1ccc(-c2ccccc2)cc1,0.977 ± 0.016,–
COc1ccccc1CNC(=O)C[C@@H]1C[C@@H]2c3cc(NC(=O)C4CCC4)ccc3O[C@@H]2[C@@H](CO)O1,1.01 ± 0.015,–
C[C@H]1CN([C@@H](C)CO)C(=O)c2ccccc2-c2ccccc2CO[C@H]1CN(C)C(=O)Nc1cccc(Cl)c1Cl,0.9208 ± 0.0078,–
C[C@@H]1CN([C@H](C)CO)C(=O)c2ccccc2-c2ccccc2CO[C@@H]1CN(C)C(=O)Nc1cccc(Cl)c1Cl,0.894 ± 0.05,–
COc1ccc2c3c([nH]c2c1)[C@H](CO)N(Cc1nccs1)C[C@]31CCN(Cc2cccnc2)CC1,0.946 ± 0.081,–
C[C@@H]1CN([C@H](C)CO)C(=O)c2ccccc2-c2ccccc2CO[C@H]1CN(C)C(=O)Nc1cccc(Cl)c1Cl,0.863 ± 0.045,–
O=C(Nc1ccc(F)cc1)N1CC(=O)N2[C@H](CO)[C@H](c3ccc(-c4cccc(F)c4)cc3)[C@H]2C1,1.05 ± 0.019,–
C[C@@H]1CN([C@@H](C)CO)C(=O)CCCn2cc(nn2)CO[C@@H]1CN(C)S(=O)(=O)c1cn(C)cn1,1.07 ± 0.062,–
O=C(C[C@@H]1CC[C@H]2NC[C@@H](O)COC[C@@H]2O1)NCc1ccc2c(c1)OCO2,1.07 ± 0.015,–
COc1ccccc1C#Cc1ccc([C@H]2[C@H]3CN(C(=O)C4CCC4)CCCCN3[C@H]2CO)cc1,0.971 ± 0.013,–
COC(=O)C[C@H]1CC[C@@H]2[C@@H](COc3ccc(NC(=O)Nc4c(C)noc4C)cc3C(=O)N2C)O1,0.983 ± 0.14,–

Structure (SMILES),viability index [1],viability index (library set: Broad Institute Blood Stage)
CCCC(=O)N1CC[C@@]2(CC1)CN(Cc1ccc(Cl)cc1)[C@@H](CO)c1[nH]c3cc(OC)ccc3c21,0.795 ± 0.039,–
COc1ccc2c3c([nH]c2c1)[C@@H](CO)N(Cc1nccs1)C[C@]31CN(Cc2ccncc2)C1,1.02 ± 0.079,–
COC(=O)C[C@H]1C[C@H]2c3cc(N)ccc3O[C@H]2[C@H](CO)O1,1.05 ± 0.0071,–
COc1ccc2c3c([nH]c2c1)[C@@H](CO)N(Cc1nccs1)C[C@]31CCN(Cc2cccnc2)CC1,0.98 ± 0.062,–
COc1ccc2c3c([nH]c2c1)[C@H](CO)N(Cc1ccncc1)C[C@]31CN(C1)C(=O)CN(C)C,1.04 ± 0.071,–
Cc1ccc(S(=O)(=O)N(C)C[C@@H]2Oc3c(NS(C)(=O)=O)cccc3C(=O)N([C@H](C)CO)C[C@@H]2C)cc1,0.939 ± 0.13,–
C[C@H](CO)N1C[C@H](C)[C@H](CN(C)C(=O)NC2CCCCC2)OCc2ccccc2-c2ccccc2C1=O,1.03 ± 0.03,–
C[C@@H]1CN([C@@H](C)CO)C(=O)c2ccccc2-c2ccccc2CO[C@H]1CN(C)C(=O)Nc1cccc(Cl)c1Cl,0.72 ± 0.16,–
COc1ccccc1C#Cc1ccc([C@@H]2[C@@H](CO)N3CCCCN(CCC(F)(F)F)C[C@H]23)cc1,–,0.759 ± 0.06
OC[C@@H]1[C@@H](c2ccc(C#Cc3ccccc3F)cc2)[C@H]2CN(CC3CCOCC3)CCCCN12,0.852 ± 0.021,–
OC[C@H]1[C@H](c2ccc(C#Cc3ccccc3F)cc2)[C@@H]2CN(CC3CCOCC3)CCCCN12,0.8726 ± 0.0019,–
COc1ccc2c3c([nH]c2c1)[C@@H](CO)N(Cc1ccccc1)C[C@]31CCN(Cc2cncnc2)CC1,0.849 ± 0.064,–
C/C=C/c1ccc([C@@H]2[C@H](CO)N3CCCCN(S(=O)(=O)c4ccc(OC)cc4)C[C@@H]23)cc1,1.03 ± 0.014,–
O=C([C@@H]1[C@@H](CO)[C@@H]2Cn3c(ccc(C4=CCCC4)c3=O)[C@H]1N2C(=O)c1cccnc1)N1CCOCC1,1.08 ± 0.038,–
C[C@H]1CN([C@@H](C)CO)C(=O)c2ccccc2-c2ccccc2CO[C@H]1CN(C)C(=O)Nc1ccc(-c2ccccc2)cc1,0.724 ± 0.14,–
COc1ccccc1C#Cc1ccc([C@@H]2[C@H](CO)N3CCCCN(C(=O)C4CCC4)C[C@@H]23)cc1,0.967 ± 0.025,–
CCc1nc(N2[C@H](CO)[C@H](c3ccccc3-c3ccc(F)cc3)[C@@H]2C#N)sc1C,1.03 ± 0.12,–
COc1ccc(S(=O)(=O)Nc2ccc3c(c2)CC(=O)N([C@H](C)CO)C[C@@H](C)[C@@H](CN(C)C(=O)Nc2c(C)noc2C)O3)cc1,1.101 ± 0.0069,–
COc1ccc2c3c([nH]c2c1)[C@H](CO)N(Cc1ccc(Cl)cc1)C[C@]31CCN(Cc2nccs2)CC1,0.884 ± 0.047,–
